Several values for one entry are separate records, joined by “and”; a condition that tells them apart may be missing. Equal values may be shown once. Hit rate of the full screen: of about 5,500 compounds, about 2,000 (36%) were called active. Not shown: some 18% with an inconclusive outcome. Some of the results follow. A number with no mark means an inactive call. No stated cut-off is given here; in the data, active means normalized growth mostly below about 0.91 (no sharp cut-off); inconclusive means no clear call, values can overlap the other calls; inactive means mostly above about 0.92.
Assay: chemical genetic growth profiling, strain panel (AID 1159580);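 further: tested at 20 µM; growth read once vehicle control cultures reached saturation at 30 °C; 1 = growth at the plate median or of vehicle wells; lower values mean less growth of the strain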
Settings: S. cerevisiae deletion strains, growth OD

Q: For Clc1ccc(C(c2ccccc2Cl)C(Cl)Cl)cc1 (centres undefined), which normalized growth (locus YAL013W, strain DEP1, active compounds read low) is on record?
A: 0.997

Q: What about the normalized growth (locus YAL021C, strain ccr4, active compounds read low) of the same compound?
A: 1.07

Q: What about the normalized growth (locus YAL026C, strain drs2, active compounds read low) of the same compound?
A: 0.943

Q: What about the normalized growth (locus YAL030W, strain snc1, active compounds read low) of the same compound?
A: 0.94

Q: And the normalized growth (locus YAL040C, strain CLN3, active compounds read low)?
A: 1

Q: And the normalized growth (locus YBL061C, strain skt5, active compounds read low)?
A: 0.948

Q: And the normalized growth (locus YBR009C, strain hhf1, active compounds read low)?
A: 0.928

Q: What about the normalized growth (locus YBR021W, strain FUR4, active compounds read low) of the same compound?
A: 0.949

Q: And the normalized growth (locus YBR023C, strain chs3, active compounds read low)?
A: 0.973

Q: And the normalized growth (locus YBR171W, strain sec66, active compounds read low)?
A: 0.941

Q: And the normalized growth (locus YBR229C, strain ROT2, active compounds read low)?
A: 0.998

Q: What about the normalized growth (locus YBR231C, strain swc5, active compounds read low) of the same compound?
A: 0.964

Q: And the normalized growth (locus YBR279W, strain paf1, active compounds read low)?
A: 0.987

Q: What about the normalized growth (locus YCL011C, strain gbp2, active compounds read low) of the same compound?
A: 0.918

Q: What about the normalized growth (locus YCL016C, strain dcc1, active compounds read low) of the same compound?
A: 0.97

Q: What about the normalized growth (locus YCL029C, strain bik1, active compounds read low) of the same compound?
A: 0.986

Q: What about the normalized growth (locus YCL061C, strain MRC1 (second series), active compounds read low) of the same compound?
A: 1.01

Q: What about the normalized growth (locus YCL061C, strain MRC1, active compounds read low) of the same compound?
A: 0.907 (active)

Q: What about the normalized growth (locus YCL069W, strain vba3, active compounds read low) of the same compound?
A: 0.982

Q: And the normalized growth (locus YCR088W, strain abp1, active compounds read low)?
A: 0.988

Q: And the normalized growth (locus YDL005C, strain med2, active compounds read low)?
A: 0.967

Q: And the normalized growth (locus YDL035C, strain GPR1, active compounds read low)?
A: 1

Q: And the normalized growth (locus YDL040C, strain nat1, active compounds read low)?
A: 0.989

Q: And the normalized growth (locus YDL074C, strain BRE1, active compounds read low)?
A: 0.956

Q: And the normalized growth (locus YDL101C, strain DUN1, active compounds read low)?
A: 1

Q: What about the normalized growth (locus YDL134C, strain PPH21, active compounds read low) of the same compound?
A: 0.993

Q: And the normalized growth (locus YDL185W, strain tfp1, active compounds read low)?
A: 0.984

Q: And the normalized growth (locus YDL192W, strain arf1, active compounds read low)?
A: 0.989

Q: What about the normalized growth (locus YDR001C, strain nth1, active compounds read low) of the same compound?
A: 0.981

Q: And the normalized growth (locus YDR069C, strain doa4, active compounds read low)?
A: 0.915

Q: What about the normalized growth (locus YDR101C, strain arx1, active compounds read low) of the same compound?
A: 0.987

Q: What about the normalized growth (locus YDR137W, strain rgp1, active compounds read low) of the same compound?
A: 0.932

Q: And the normalized growth (locus YDR150W, strain NUM1, active compounds read low)?
A: 1.02

Q: And the normalized growth (locus YDR159W, strain sac3, active compounds read low)?
A: 1

Q: And the normalized growth (locus YDR162C, strain NBP2, active compounds read low)?
A: 1.02

Q: What about the normalized growth (locus YDR195W, strain ref2) of the same compound?
A: 1.06

Q: What about the normalized growth (locus YDR297W, strain sur2, active compounds read low) of the same compound?
A: 0.956

Q: And the normalized growth (locus YDR318W, strain mcm21, active compounds read low)?
A: 0.985

Q: What about the normalized growth (locus YDR334W, strain swr1, active compounds read low) of the same compound?
A: 0.962

Q: What about the normalized growth (locus YDR335W, strain msn5, active compounds read low) of the same compound?
A: 0.967

Q: And the normalized growth (locus YDR363W, strain ESC2, active compounds read low)?
A: 1.01

Q: What about the normalized growth (locus YDR388W, active compounds read low) of the same compound?
A: 0.991

Q: What about the normalized growth (locus YDR392W, strain spt3, active compounds read low) of the same compound?
A: 0.869

Q: And the normalized growth (locus YDR502C, strain sam2, active compounds read low)?
A: 0.984

Q: And the normalized growth (locus YEL003W, strain gim4, active compounds read low)?
A: 0.969

Q: And the normalized growth (locus YEL037C, strain rad23, active compounds read low)?
A: 0.983

Q: What about the normalized growth (locus YEL061C, strain CIN8 (second series), active compounds read low) of the same compound?
A: 0.984

Q: And the normalized growth (locus YEL061C, strain CIN8, active compounds read low)?
A: 1

Q: What about the normalized growth (locus YER002W, strain NOP16, active compounds read low) of the same compound?
A: 1.12 [resistant] (active)

Q: And the normalized growth (locus YER015W, strain faa2, active compounds read low)?
A: 0.978

Q: And the normalized growth (locus YER016W, strain bim1, active compounds read low)?
A: 1.02

Q: What about the normalized growth (locus YER110C, active compounds read low) of the same compound?
A: 0.986

Q: And the normalized growth (locus YER111C, strain swi4, active compounds read low)?
A: 0.986

Q: What about the normalized growth (locus YER155C, strain BEM2 (second series), active compounds read low) of the same compound?
A: 0.96

Q: And the normalized growth (locus YER155C, strain BEM2, active compounds read low)?
A: 0.994

Q: What about the normalized growth (locus YER167W, strain BCK2, active compounds read low) of the same compound?
A: 1

Q: And the normalized growth (locus YFR010W, strain ubp6, active compounds read low)?
A: 0.942

Q: What about the normalized growth (locus YGL078C, strain dbp3, active compounds read low) of the same compound?
A: 0.99

Q: What about the normalized growth (locus YGL086W, strain mad1, active compounds read low) of the same compound?
A: 0.981

Q: And the normalized growth (locus YGL167C, strain pmr1, active compounds read low)?
A: 0.972

Q: What about the normalized growth (locus YGL173C, strain kem1, active compounds read low) of the same compound?
A: 0.936

Q: And the normalized growth (locus YGL227W, strain vid30, active compounds read low)?
A: 0.987

Q: And the normalized growth (locus YGL240W, strain doc1, active compounds read low)?
A: 0.925

Q: What about the normalized growth (locus YGL248W, strain PDE1, active compounds read low) of the same compound?
A: 0.993

Q: What about the normalized growth (locus YGL253W, strain hxk2, active compounds read low) of the same compound?
A: 0.977

Q: And the normalized growth (locus YGR078C, strain PAC10, active compounds read low)?
A: 0.987 and 0.999

Q: And the normalized growth (locus YGR135W, strain pre9, active compounds read low)?
A: 0.968

Q: What about the normalized growth (locus YGR229C, strain SMI1, active compounds read low) of the same compound?
A: 0.978 and 1.01

Q: What about the normalized growth (locus YGR252W, strain gcn5, active compounds read low) of the same compound?
A: 0.874

Q: And the normalized growth (locus YHR013C, strain ard1, active compounds read low)?
A: 1.11

Q: What about the normalized growth (locus YHR027C, strain rpn1, active compounds read low) of the same compound?
A: 0.982

Q: And the normalized growth (locus YHR030C, strain SLT2, active compounds read low)?
A: 0.985 and 0.893

Q: What about the normalized growth (locus YHR079C, strain IRE1 (second series), active compounds read low) of the same compound?
A: 0.983

Q: And the normalized growth (locus YHR079C, strain IRE1, active compounds read low)?
A: 0.947

Q: And the normalized growth (locus YHR094C, strain hxt1, active compounds read low)?
A: 0.992

Q: And the normalized growth (locus YHR129C, strain ARP1, active compounds read low)?
A: 1

Q: What about the normalized growth (locus YHR142W, strain chs7, active compounds read low) of the same compound?
A: 0.919

Q: What about the normalized growth (locus YHR200W, strain rpn10, active compounds read low) of the same compound?
A: 0.98

Q: What about the normalized growth (locus YIL066C, strain RNR3, active compounds read low) of the same compound?
A: 0.963

Q: And the normalized growth (locus YIL073C, strain SPO22, active compounds read low)?
A: 0.952

Q: And the normalized growth (locus YIL125W, strain kgd1, active compounds read low)?
A: 0.998

Q: What about the normalized growth (locus YIR030C, strain dcg1, active compounds read low) of the same compound?
A: 0.99

Q: What about the normalized growth (locus YJL092W, strain hpr5, active compounds read low) of the same compound?
A: 0.961

Q: And the normalized growth (locus YJL095W, strain BCK1 (second series), active compounds read low)?
A: 0.973

Q: And the normalized growth (locus YJL095W, strain BCK1, active compounds read low)?
A: 1 and 0.933

Q: What about the normalized growth (locus YJL115W, strain asf1, active compounds read low) of the same compound?
A: 0.976

Q: And the normalized growth (locus YJL129C, strain trk1, active compounds read low)?
A: 0.828 (active)

Q: What about the normalized growth (locus YJL134W, strain LCB3, active compounds read low) of the same compound?
A: 1

Q: What about the normalized growth (locus YJL154C, strain vps35, active compounds read low) of the same compound?
A: 0.978

Q: And the normalized growth (locus YJL164C, strain tpk1, active compounds read low)?
A: 0.95

Q: What about the normalized growth (locus YJL166W, strain qcr8, active compounds read low) of the same compound?
A: 0.825 (active)

Q: What about the normalized growth (locus YJL168C, strain set2, active compounds read low) of the same compound?
A: 0.988

Q: What about the normalized growth (locus YJL187C, strain SWE1 (second series), active compounds read low) of the same compound?
A: 0.997

Q: And the normalized growth (locus YJR043C, strain POL32, active compounds read low)?
A: 1

Source: PubChem BioAssay AID1159580 (chemical genetic matrix, 2015)
